Results as given in PubChem BioAssay (NCATS).
Records with an inconclusive call do not appear. Unless noted, calls come from the whole dose curve; as a rule, active = well fitted curve in either direction with a large enough effect (not every such curve was filed as active); inconclusive = small, poorly fitted or top-dose-only effect, or another doubt; inactive = flat fitted curve, though single readings scatter.

How the values were obtained:
[1] = AP1 Signaling Pathway (AID 357); conditions: ME-180 AP-1-bla reporter, EGF-induced, beta-lactamase ratio, 5 h; at 17.2 µM (top of the series) unless noted;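 note: ME-180 reporter cells stimulated with EGF at its EC50 level; % is set by controls: 0 for no effect and ±100 for the full control effect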
How it was run: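 First, ME-180 AP-1-bla cells were cultured overnight at 37 °C in low-serum Opti-MEM. Next, titrated compounds with EC50 EGF were incubated 5 hours. Finally, CCF4 was added for 2.5 hours and the 460/530 nm ratio recorded.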

[2] = NFAT Signaling Pathway (AID 444); conditions: Jurkat NFAT-bla M1, carbachol, beta-lactamase ratio, 5 h; at 17.2 µM (top of the series) unless noted;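 note: carbachol stimulus at about its EC50 of 1 µM final; % is set by controls: 0 for no effect and ±100 for the full control effect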
How it was run: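 Read-out: CCF4 FRET ratio (460 nm/530 nm) after 1 h RT dye loading, used for %activity and AC50 from titration series. Cells: Jurkat NFAT-β-lactamase/M1 line, treated with compound plus 1 uM carbachol for 5 h, 37 °C.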

[3] = Stat Signaling Pathway (AID 446); conditions: ME-180 SIE beta-lactamase reporter, IL-6 stimulated, 5 h; at 17.2 µM (top of the series) unless noted;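 note: ME-180 cervical cancer cells given 40 pM IL-6 alongside compound; SIE-controlled beta-lactamase reporter measured as 460/530 nm FRET emission ratio; % is set by controls: 0 for no effect and ±100 for the full control effect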
How it was run: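 Screening format detects activators and inhibitors alike: ME-180 SIE-bla cells stimulated at 40 pM IL-6 for 5 hrs with compound, then dual-emission beta-lactamase read at 405 nm excitation.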

[4] = target: Glucocorticoid receptor (Homo sapiens) (UniProt P04150); experiment: GR-GFP Redistribution (AID 450;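 active = compounds whose dose series gives a full or clear partial fitted curve of increased nuclear translocation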; note: potency is the fitted concentration of half-maximal effect)
Glucocorticoid receptor (Homo sapiens), sequence (P04150 whole entry, looked up): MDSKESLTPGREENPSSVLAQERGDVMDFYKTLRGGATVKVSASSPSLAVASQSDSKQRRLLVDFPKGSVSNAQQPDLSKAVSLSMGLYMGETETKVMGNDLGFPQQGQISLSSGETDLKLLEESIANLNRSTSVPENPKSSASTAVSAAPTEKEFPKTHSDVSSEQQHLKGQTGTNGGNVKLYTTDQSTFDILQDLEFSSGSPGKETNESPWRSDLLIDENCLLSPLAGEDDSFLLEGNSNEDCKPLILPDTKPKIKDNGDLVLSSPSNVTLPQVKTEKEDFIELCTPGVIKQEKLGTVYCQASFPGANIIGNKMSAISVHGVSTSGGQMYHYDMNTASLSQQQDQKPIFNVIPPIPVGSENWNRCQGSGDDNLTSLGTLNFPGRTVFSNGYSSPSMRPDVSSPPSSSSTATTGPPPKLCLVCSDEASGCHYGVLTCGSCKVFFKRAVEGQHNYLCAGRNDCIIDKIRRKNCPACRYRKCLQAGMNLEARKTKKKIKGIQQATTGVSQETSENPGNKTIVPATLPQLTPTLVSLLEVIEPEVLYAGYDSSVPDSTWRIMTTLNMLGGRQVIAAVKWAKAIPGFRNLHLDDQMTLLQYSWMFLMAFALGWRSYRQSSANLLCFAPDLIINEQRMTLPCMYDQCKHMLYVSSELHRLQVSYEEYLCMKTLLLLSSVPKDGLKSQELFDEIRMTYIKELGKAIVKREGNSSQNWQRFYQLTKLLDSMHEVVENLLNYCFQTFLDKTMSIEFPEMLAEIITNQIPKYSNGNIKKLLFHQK

N#Cc1nc(-c2ccc(F)cc2)oc1N1CCCC1
inactive: activity change, negative = inhibition [1] 0.0908% | activity change, negative = inhibition [2] -1.86% | activity, negative = inhibition [3] -3.18% | Potency [4] > 20.6 µM

Nc1nonc1-c1noc(N2CCOCC2)n1
inactive: activity change, negative = inhibition [1] 4.65% | activity change, negative = inhibition [2] -8.54% | activity, negative = inhibition [3] -2.07% | Potency [4] > 20.6 µM

NS(=O)(=O)c1cc2c(cc1Cl)NC(C1C[C@H]3C=C[C@@H]1C3)NS2(=O)=O (stereo not given in full)
inactive: activity change, negative = inhibition [1] 4.88% | activity change, negative = inhibition [2] -20.1% | activity, negative = inhibition [3] -0.0433% | Potency [4] > 20.6 µM

CC(C)C1Cc2c(sc3c2c(=O)n(Cc2ccccc2)c2nncn32)CO1 (stereo not given)
inactive: activity change, negative = inhibition [1] -0.408% | activity change, negative = inhibition [2] -11.6% | activity, negative = inhibition [3] -3.52% | Potency [4] > 20.6 µM

Cc1cc(=O)oc(C)c1C(=O)N1CCN(Cc2ccc3c(c2)OCO3)CC1
inactive: activity change, negative = inhibition [1] 6.44% | activity change, negative = inhibition [2] 17.1% | activity, negative = inhibition [3] 5.97% | Potency [4] > 20.6 µM

CC1(C)CC(=O)C(CCCN2C(=O)c3ccccc3C2=O)C(=O)C1
inactive: activity change, negative = inhibition [1] 8.1% | activity change, negative = inhibition [2] 2.72% | activity, negative = inhibition [3] 16.7% | Potency [4] > 20.6 µM

O=C(O)C(O)c1ccco1 (stereo not given)
inactive: activity change, negative = inhibition [1] -5.38% | activity change, negative = inhibition [2] -2.98% | activity, negative = inhibition [3] 1.78% | Potency [4] > 20.6 µM

CCOc1cccc(-c2nnc3sc(-c4ccc(C)cc4)nn23)c1
inactive: activity change, negative = inhibition [1] 18.5% | activity change, negative = inhibition [2] -19.6% | activity, negative = inhibition [3] 24.1% | Potency [4] > 20.6 µM

CCCCCOC(=O)Cc1c(C)nc(-c2ccccc2)[nH]c1=O
inactive: activity change, negative = inhibition [1] -3.29% | activity change, negative = inhibition [2] 8.16% | activity, negative = inhibition [3] 4.57% | Potency [4] > 20.6 µM

COc1cc(S(=O)(=O)N2CCN(c3ccc(F)cc3)CC2)ccc1Cl
inactive: activity change, negative = inhibition [1] 5.09% | activity change, negative = inhibition [2] -11.7% | activity, negative = inhibition [3] -12.1% | Potency [4] > 20.6 µM

CC(=O)/C=C(\C)NCCNc1c(F)c(F)c(CO)c(F)c1F
inactive: activity change, negative = inhibition [1] -4.08% | activity change, negative = inhibition [2] 1.05% | activity, negative = inhibition [3] -2.87% | Potency [4] > 20.6 µM

Cn1nccc1C(=O)Nc1ccccc1C(=O)O
inactive: activity change, negative = inhibition [1] -2.42% | activity change, negative = inhibition [2] 5.13% | activity, negative = inhibition [3] 4.71% | Potency [4] > 20.6 µM

OC(CCCN1CCC(O)(c2ccc(Cl)cc2)CC1)c1ccc(F)cc1 (stereo not given)
inactive: activity change, negative = inhibition [1] -2.74% | activity change, negative = inhibition [2] -27.5% | activity, negative = inhibition [3] 4.61% | Potency [4] > 20.6 µM

O=C(NCc1cccnc1)NC(C(F)(F)F)C(F)(F)F
inactive: activity change, negative = inhibition [1] 12.5% | activity change, negative = inhibition [2] 2.52% | activity, negative = inhibition [3] 8.58% | Potency [4] > 20.6 µM

CCOC(=O)C1=C(C)NC(=O)NC1c1ccc2c(c1)OCO2 (stereo not given)
inactive: activity change, negative = inhibition [1] -4.59% | activity change, negative = inhibition [2] -26.9% | activity, negative = inhibition [3] -3.46% | Potency [4] > 20.6 µM

O=C(Cc1cscn1)c1ccc(O)cc1O
inactive: activity change, negative = inhibition [1] 4.71% | activity change, negative = inhibition [2] 4.07% | activity, negative = inhibition [3] 12.7% | Potency [4] > 20.6 µM

CC(NC(=O)Nc1cccnc1)(C(F)(F)F)C(F)(F)F
inactive: activity change, negative = inhibition [1] -12.1% | activity change, negative = inhibition [2] -11.5% | activity, negative = inhibition [3] -3.14% | Potency [4] > 20.6 µM

Cc1nccn1-c1cc(C(C)C)c(C#N)c2nc3ccccc3n12
inactive: activity change, negative = inhibition [1] 0.38% | activity change, negative = inhibition [2] -0.783% | activity, negative = inhibition [3] -0.277% | Potency [4] > 20.6 µM

COc1ccc(/C(O)=C2/C(=O)C(=O)N(CCCN(C)C)C2c2ccc(C)o2)cc1Cl (stereo not given)
inactive: activity change, negative = inhibition [1] 9.2% | activity change, negative = inhibition [2] -6.18% | activity, negative = inhibition [3] 3.77% | Potency [4] > 20.6 µM

c1ccc(CSc2nnc(SCc3ccccn3)s2)nc1
inactive: activity change, negative = inhibition [1] -9.4% | activity change, negative = inhibition [2] 3.91% | activity, negative = inhibition [3] -4.62% | Potency [4] > 20.6 µM

CC1C/C=C/C=C/C=C/C=C/C(O[C@@H]2O[C@H](C)[C@@H](O)[C@H](N)[C@@H]2O)CC2OC(O)(CC(O)CC3OC3/C=C/C(=O)O1)CC(O)C2C(=O)O (stereo not given in full)
inactive: activity change, negative = inhibition [1] 1.3% | activity change, negative = inhibition [2] 0.554% | activity, negative = inhibition [3] 5.83% | Potency [4] > 20.6 µM

COn1c(SC2CCCCC2)nc2ccccc2c1=O
inactive: activity change, negative = inhibition [1] -10.8% | activity change, negative = inhibition [2] 7.75% | activity, negative = inhibition [3] -9.6% | Potency [4] > 20.6 µM

COc1ccc2c(c1)[nH]c1c(=O)n(CCN(C)C)cnc12
inactive: activity change, negative = inhibition [1] 10.5% | activity change, negative = inhibition [2] 15.2% | activity, negative = inhibition [3] 8.04% | Potency [4] > 20.6 µM

O=C1C(=O)N(CCCn2ccnc2)C(c2ccccn2)/C1=C(/O)c1ccccc1 (stereo not given)
inactive: activity change, negative = inhibition [1] 15.8% | activity change, negative = inhibition [2] 6.66% | activity, negative = inhibition [3] -2.92% | Potency [4] > 20.6 µM

CCOc1nc(Oc2cccc(C(=O)O)c2)nc(Oc2cccc(C(=O)O)c2)n1
inactive: activity change, negative = inhibition [1] 29.4% | activity change, negative = inhibition [2] 0.693% | activity, negative = inhibition [3] 8.24% | Potency [4] > 20.6 µM
